In PubChem BioAssay (NCATS):
Records with an inconclusive call do not appear. Where a call stands in place of a potency, no number is given. Unmarked numbers belong to inactive results. Active and inactive are the calls of the source. Unless noted, the call rests on the fitted dose curve; in most records, active means well fitted curve in the direction sought with a large enough effect; inconclusive means small, poorly fitted or top-dose-only effect, or another doubt; inactive means no such curve, though single readings can be large; an effect the other way counts as inactive or inconclusive.

Columns and labels:
[1] = target: Aldehyde dehydrogenase, mitochondrial (Homo sapiens) (UniProt P05091); assay: qHTS for Inhibitors of the Aldehyde Dehydrogenase Family (ALDH2) Confirmatory screens (AID 2061303; active means well fitted inhibition curve with a large enough effect; title and protocol of this record describe different tests; further: nearly all actives have a fitted effect of over 45% in size; further: potency means the concentration at half of the fitted maximal effect); details: ALDH inhibition qHTS; series mostly up to 45.4 µM
[2] = qHTS for Inhibitors of the Aldehyde Dehydrogenase Family (ALDH1A2, ALDH1A3, ALDH2, ALDH3A1) (AID 2061307); details: ALDH inhibition qHTS; series mostly up to 50.3 µM; further: nearly all actives have a fitted effect of over 50% in size; on potency: test system not described further here; potency means the concentration at half of the fitted maximal effect
[3] = target: Aldehyde dehydrogenase, mitochondrial (Homo sapiens) (UniProt P05091); assay: qHTS for Inhibitors of the Aldehyde Dehydrogenase Family (ALDH2) Primary screen (AID 2061308); details: ALDH2 enzyme inhibition qHTS, 1536-well; series mostly up to 56 µM; further: nearly all actives have a fitted effect of over 55% in size; further: potency means the concentration at half of the fitted maximal effect
[4] = target: Retinaldehyde dehydrogenase 3 (Homo sapiens) (UniProt P47895); assay: qHTS for Inhibitors of the Aldehyde Dehydrogenase Family (ALDH1A3) Confirmatory screens (AID 2061311); details: ALDH inhibition qHTS; series mostly up to 46 µM; further: nearly all actives have a fitted effect of over 60% in size; further: potency means the concentration at half of the fitted maximal effect
[5] = target: Retinaldehyde dehydrogenase 3 (Homo sapiens) (UniProt P47895); assay: qHTS for Inhibitors of the Aldehyde Dehydrogenase Family (ALDH1A3) Primary screen (AID 2061315); details: ALDH inhibition qHTS; series mostly up to 56 µM
[6] = target: Retinal dehydrogenase 2 (Homo sapiens) (UniProt O94788); assay: qHTS for Inhibitors of the Aldehyde Dehydrogenase Family (ALDH1A2) Confirmation screens (AID 2061314); details: ALDH1A2 enzyme inhibition qHTS confirmation; series mostly up to 45.9 µM; further: nearly all actives have a fitted effect of over 65% in size; further: potency means the concentration at half of the fitted maximal effect
[7] = target: Aldehyde dehydrogenase 1A1 (Homo sapiens) (UniProt P00352); assay: qHTS for Inhibitors of the Aldehyde Dehydrogenase Family (ALDH1A1) Confirmatory screens (AID 2061316); details: ALDH inhibition qHTS; series mostly up to 47.3 µM; further: nearly all actives have a fitted effect of over 65% in size; further: potency means the concentration at half of the fitted maximal effect
[8] = BET inhibitor-based combinations targeting novel dependencies in MECOM-rearranged (r) AML: SET-2 cell line (AID 2202231); details: SET-2 AML cells viability, CellTiter-Glo luminescence, 48 h; viability: stronger effect = lower value, concentration not given here; further: nearly all actives have a fitted effect of over 35% in size
In short: (§1)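 500 cells/well; 11-pt dose curve; 48 h, standard incubator; CellTiter-Glo luminescence after 15 min RT; DMSO/empty-well normalization; AUC plus Z-AUC (mean-centered within each line).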

[9] = BET inhibitor-based combinations targeting novel dependencies in MECOM-rearranged (r) AML: OCI-AML3 cell line (AID 2202232); details: CellTiter-Glo luminescence, 48 h; Potency: OCI-AML3 viability; series mostly up to 46 µM; further: nearly all actives have a fitted effect of over 35% in size
In short: as §1

[10] = BET inhibitor-based combinations targeting novel dependencies in MECOM-rearranged (r) AML: MV-4-11 cell line (AID 2202233); details: MV-4-11 AML viability, CellTiter-Glo luminescence, 48 h; series mostly up to 46 µM; further: nearly all actives have a fitted effect of over 45% in size
In short: (§2)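 Cells were plated at 500 per well and exposed to each drug across an 11-point dose range for 48 hr at standard incubator conditions. Viability was read by CellTiter-Glo luminescence, and activity was expressed as AUC and per-cell-line Z-transformed AUC.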

[11] = BET inhibitor-based combinations targeting novel dependencies in MECOM-rearranged (r) AML: HNT-34 cell line (AID 2202234); details: HNT-34 AML viability, CellTiter-Glo luminescence, 48 h; series mostly up to 46 µM; further: nearly all actives have a fitted effect of over 35% in size
In short: as §2

[12] = BET inhibitor-based combinations targeting novel dependencies in MECOM-rearranged (r) AML: AML-191 cell line (AID 2202236; further: nearly all actives have a fitted effect of over 35% in size); details: AML-191 viability, CellTiter-Glo luminescence, 48 h; series mostly up to 46 µM
In short: as §1

[13] = BET inhibitor-based combinations targeting novel dependencies in MECOM-rearranged (r) AML: AML-194 cell line (AID 2202237; further: nearly all actives have a fitted effect of over 40% in size); details: AML-194 (MECOM-r AML) viability, CellTiter-Glo, 48 h; series mostly up to 46 µM
In short: as §1

For `Cc1cccc(Nc2nc(C#N)nc(NC3CCCC3)n2)c1`, the Potency [1] was 2.51 µM (active), the Potency [2] was 0.447 µM (active) and the Potency [3] was “inactive”. For the same compound, the Potency [4] was 17.8 µM (active) and the Potency [5] was “inactive”.
For `COC(=O)N1CC2(CC2)C[C@H](C(=O)NO)[C@H]1C(=O)N1CCN(c2ccccc2)CC1`, the Potency [1] was “inactive”, the Potency [2] was “inactive” and the Potency [3] was “inactive”. For the same compound, the Potency [4] was “inactive”, the Potency [6] was “inactive” and the Potency [7] was “inactive”. The viability [8] was 112%, the Potency [9] was “inactive” and the Potency [10] was “inactive”. The Potency [11] was “inactive”, the Potency [12] was “inactive” and the Potency [13] was “inactive”.
With `COc1ccc(C2Nc3ccccc3C(=O)N2Cc2ccccc2C(F)(F)F)cc1COc1ccc(NC(C)=O)cc1` (centres undefined) the Potency [1] was 0.316 µM (active), the Potency [2] was 2.25 µM (active) and the Potency [3] was “inactive”. For the same compound, the Potency [4] was 15.9 µM (active) and the Potency [5] was “inactive”.
For `O=C(CSc1nnc(-c2cccc(S(=O)(=O)N3CCCC3)c2)n1-c1ccccc1)Nc1ccc(F)cc1`, the Potency [1] was “inactive”, the Potency [2] was “inactive” and the Potency [3] was “inactive”. The Potency [4] was “inactive”, the Potency [6] was “inactive” and the Potency [5] was “inactive”. For the same compound, the Potency [7] was “inactive”.
In the case of `Cc1nnc(-c2ccccc2C(C)C)nc1NCc1ccc(-c2cccnc2)cc1`, the Potency [1] was “inactive”, the Potency [2] was “inactive” and the Potency [3] was “inactive”. For the same compound, the Potency [4] was 12.7 µM (active), the Potency [6] was “inactive” and the Potency [5] was “inactive”. The Potency [7] was “inactive”.
For `O=C1Nc2ccccc2/C1=C\c1cc(F)c(O)c(F)c1`, the Potency [1] was “inactive”, the Potency [2] was “inactive” and the Potency [3] was 1.12 µM (active). The Potency [4] was 3.16 µM (active), the Potency [6] was 5.62 µM (active) and the Potency [7] was 8.96 µM (active).
For `CN1CCc2sc(NC(=O)Cc3ccccc3)c(C(=O)Nc3ccc(Cl)cc3)c2C1`, the Potency [1] was “inactive”, the Potency [2] was “inactive” and the Potency [3] was “inactive”. For the same compound, the Potency [4] was “inactive” and the Potency [5] was “inactive”.
With `COc1ccc(C[C@@H](NS(=O)(=O)c2ccc(C(=O)O)cc2)C(=O)O)cc1` the Potency [1] was “inactive”, the Potency [2] was “inactive” and the Potency [3] was “inactive”. The Potency [4] was “inactive”, the Potency [6] was “inactive” and the Potency [5] was “inactive”. The Potency [7] was “inactive”.
